Compound activity as filed in PubChem.
ERa coact pot – ER-alpha (human) coactivator binding potentiation; P03372; TR-FRET ERalpha-LBD/SRC-Cy5 coactivator binding, 2 h; 100 = basal binding, no effect; coactivator binding (% of control), % at 25.6 µM; hit rate 1.3% among 86,000; in the data active = activity above about 200%;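 note: binding measured in presence of low estradiol as agonist stimulus; 0% = peptide alone without receptor and 100% = receptor with peptide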
Candida biofilm – kills Candida albicans biofilms | C. albicans biofilm + clotrimazole, Alamar Blue | inhibition, % at 6 µM | hit rate 0.14% among 85,000 | AID 834;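 active = inhibition above 20%; inactive = inhibition below 20%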;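 note: preformed 24 hr biofilms exposed to compound for 48 hr; 0% = biofilm without compound and 100% = blank killed by clotrimazole plus chlorhexidine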
ERb SRC1 inh – blocks coactivator binding to human estrogen receptor beta; hit rate 1.3% among 86,000; TR-FRET ER-beta LBD / SRC1-Cy5 peptide binding; receptor agonist-loaded with 1 µM estradiol; inhibition, % at 25.6 µM; Q92731;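 active = compounds whose percent inhibition of the receptor-coactivator binding signal exceeds about 50% in the single-dose screen, limit read from the data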;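 note: 0% = receptor plus peptide wells without compound and 100% = peptide-only wells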
EphB4 antag – antagonists of human EphB4-ephrin-B2 interaction; hit rate 0.15% among 97,000; P54760; EphB4 LBD / TNYL-RAW-Alexa532 peptide, fluorescence polarization; AID 720; inhibition, % at 7 µM;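 active = inhibition above the screen-wide mean inhibition plus 3 SD, cut at about 15% in these data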;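 note: 0% = DMSO wells and 100% = excess unlabeled TNYL-RAW peptide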
Target sequence (P54760 whole entry, looked up, the tested form may be a part): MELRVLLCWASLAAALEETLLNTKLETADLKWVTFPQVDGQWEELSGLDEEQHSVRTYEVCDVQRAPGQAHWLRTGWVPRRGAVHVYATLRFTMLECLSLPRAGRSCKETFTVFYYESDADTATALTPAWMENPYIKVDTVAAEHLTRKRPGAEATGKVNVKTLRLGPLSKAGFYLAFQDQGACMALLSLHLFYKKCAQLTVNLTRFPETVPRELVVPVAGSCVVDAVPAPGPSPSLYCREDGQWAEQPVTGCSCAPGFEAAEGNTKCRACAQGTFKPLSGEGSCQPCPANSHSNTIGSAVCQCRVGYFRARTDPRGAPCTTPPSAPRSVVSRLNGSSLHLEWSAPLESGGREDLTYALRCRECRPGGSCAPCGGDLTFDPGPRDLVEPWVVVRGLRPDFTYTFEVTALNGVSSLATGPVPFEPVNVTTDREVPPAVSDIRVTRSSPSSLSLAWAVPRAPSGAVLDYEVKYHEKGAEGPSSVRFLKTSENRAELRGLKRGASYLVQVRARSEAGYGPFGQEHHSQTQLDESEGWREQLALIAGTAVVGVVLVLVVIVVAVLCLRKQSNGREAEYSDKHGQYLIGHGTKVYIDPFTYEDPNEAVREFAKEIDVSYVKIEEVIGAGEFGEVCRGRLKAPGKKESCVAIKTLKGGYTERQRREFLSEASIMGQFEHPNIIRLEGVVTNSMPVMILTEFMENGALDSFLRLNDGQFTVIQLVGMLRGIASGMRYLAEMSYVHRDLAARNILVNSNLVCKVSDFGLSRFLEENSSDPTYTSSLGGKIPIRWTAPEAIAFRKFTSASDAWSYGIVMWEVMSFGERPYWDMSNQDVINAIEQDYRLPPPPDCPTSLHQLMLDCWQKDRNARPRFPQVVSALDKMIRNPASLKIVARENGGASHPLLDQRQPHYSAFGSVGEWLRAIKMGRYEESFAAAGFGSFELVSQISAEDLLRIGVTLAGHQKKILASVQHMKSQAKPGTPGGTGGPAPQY
MT1-MMP txn act – MT1-MMP promoter transcription activation; AID 750; hit rate 0.16% among 86,000; HT1080 MT1-MMP promoter luciferase reporter, luminescence, overnight; hits give high values; activation factor at 10 µM;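 active = activation factor of at least 2 for MT1-MMP transcription at 10 µM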
ERa coact inh – blocks coactivator binding to human estrogen receptor alpha; P03372; TR-FRET ER-alpha LBD / SRC-1 peptide, estradiol-bound; inhibition, % at 25.6 µM; hit rate 1.7% among 86,000; AID 629; in the data active = inhibition above about 50%;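 note: 0% = receptor plus peptide control and 100% = peptide only without receptor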
* marks the source's active call; other numbers are inactive results; x = no result given; [ ] = dose if it differs, or a comment. This is a sample that favours compounds with a hit; in the whole collection about 3.2% have one here.

SMILES	ERa coact pot	Candida biofilm	ERb SRC1 inh	EphB4 antag	MT1-MMP txn act	ERa coact inh
O=C(CCn1nnc2ccccc21)Nc1nnc(-c2ccccc2F)s1	248*	-1	-1	0	1.1	10
O=C(Nc1cccc(C(F)(F)F)c1)c1cccnc1N1CCN(c2ccccc2)CC1	94	7	0	2	x	5
COc1ccc(C(=O)n2nc(C)cc2Nc2ccccc2)cc1	96	-2	11	-3	2.1*	6
CCCCn1c(SCC(=O)Nc2cc(C)on2)nc2ccccc2c1=O	170	8	23	-5	1.1	15
Cc1nnc(Sc2nc3c(c(=O)n(C)c(=O)n3C)n2Cc2ccccc2Cl)s1	102	-2	1	9	1	64*[fluorescence artefact?]
O=C(Nc1ccc(O)cc1)C1CC=CCC1 (stereo not drawn)	18	8	68*	-1	1.2	44
COc1ccccc1OCc1nnc(SCCN2CCOCC2)o1	148	7	-7	8	1.1	-6
CN(CC(=O)N1CC=C(c2ccccc2)CC1)S(=O)(=O)c1cnc[nH]1	96	-1	-6	7	1	2
CN1CCc2nc(SCC(=O)Nc3ccc(F)cc3)c(C#N)cc2C1	38	2	49	6	1.5	83*
CCN1C(=S)SC(=O)C1=C1C=C(C)N(CCOC)C(C)=C1	171	1	-5	x	x	-12
COc1ccc(OC)c(N=c2oc3c(OC)cccc3cc2C(=O)NCc2ccco2)c1	44	4	50*[fluorescence artefact?]	x	1.4	75*[fluorescence artefact?]
Cc1ccc(-c2cc(C(=O)Nc3ccccc3C)c3ccccc3n2)o1	66	5	56*[fluorescence artefact?]	7	1.3	78*[fluorescence artefact?]
Cc1cccc(OCC(=O)OCC(=O)c2c(N)n(C)c(=O)n(C)c2=O)c1C	89	8	-6	0	1.1	-6
COc1ccc(Cn2c(-c3ccco3)nc3oc4cc(OC)ccc4c(=O)c3c2=O)cc1	571*[fluorescence artefact?]	5	54*[fluorescence artefact?]	6	1.9	50
Cc1cc(NC(=O)CSc2nc(C3CC3)nc3sc(C)c(C)c23)no1	174	2	11	4	0.9	-4
CCOC(=O)c1ccc(N2C(=O)c3n[nH]c(C)c3C2c2ccc(OC)cc2)cc1 (stereo not drawn)	110	6	-7	-3	0.9	99*[fluorescence artefact?]
CCOC(=O)c1sc(NC(=O)CNC(=O)Cn2cnc3sc(C)c(C)c3c2=O)nc1C	226*	-4	46	2	1.1	48
O=C(Nc1nnc(C2CCCCC2)s1)c1ccc(Br)s1	367*[fluorescence artefact?]	4	52*[fluorescence artefact?]	3	1.3	11
COc1cc(-c2nc(-c3ccc4c(c3)-c3ccccc3S4(=O)=O)c(-c3ccccc3)[nH]2)cc(OC)c1O	94	6	16	5	1.5	1
CCCC(C)NC1=NCCCCC1 (stereo not drawn)	88	5	-8	3	1.1	6
CCCn1c(C)nc2c(c1=O)c1nc3ccccc3nc1n2CCC1=CCCCC1	170	3	22	2	1.1	31
O=C(COC(=O)C1CCN(S(=O)(=O)c2cc([N+](=O)[O-])ccc2Cl)CC1)Nc1ncc(Cl)cc1Cl	18	9	80*[fluorescence artefact?]	-1	1.2	78*[fluorescence artefact?]
COc1ccc(C(=O)N(CC2CCCO2)C(C(=O)NC2CCCC2)c2ccc(Cl)cc2)cc1OC (stereo not drawn)	x	x	x	4	x	x
COc1ccc(-c2oc(NC(=O)CCl)c(C#N)c2-c2ccc(OC)cc2)cc1	56	3	55*[fluorescence artefact?]	5	1	7
Cn1cnnc1SCC(=O)Nc1sccc1C#N	74	4	19	x	1.2	28
SMILES	ERa coact pot	Candida biofilm	ERb SRC1 inh	EphB4 antag	MT1-MMP txn act	ERa coact inh
COc1ccc(Br)cc1C(=O)Nc1cccc(-c2nnc(-c3ccco3)o2)c1	115	2	53*[fluorescence artefact?]	-3	0.9	69*[fluorescence artefact?]
CCc1nnc(NC(=O)CSc2nnc(-c3ccccc3NC(=O)c3ccccc3)o2)s1	285*[fluorescence artefact?]	10	31	9	0.9	22
OC(COc1ccc(C2C=CCC2)cc1)CN1CCCCC1 (stereo not drawn)	263*[fluorescence artefact?]	6	63*[fluorescence artefact?]	5	1.2	37
COc1ccc(C2=NN(C(=O)CSc3cn(C)c4ccccc34)C(c3ccc(OC)cc3)C2)cc1 (stereo not drawn)	639*[fluorescence artefact?]	10	0	-2	x	-5
O=C(c1ccc2nc(-c3ccco3)c(-c3ccco3)nc2c1)N1CCN(c2ncccn2)CC1	26	6	86*[fluorescence artefact?]	-6	1.1	76*[fluorescence artefact?]
Cc1ccc(Nc2nnc(SCC(=O)NCc3ccco3)s2)cc1	74	2	49	x	1.2	68*
COc1cccc(OCCNc2cc(Cl)ccc2[N+](=O)[O-])c1	x	x	x	-10	x	x
CCOC(=O)c1ccc(NC(=O)CSc2nc(C)cc(=O)[nH]2)cc1	24	4	84*[fluorescence artefact?]	-1	1.1	90*
COc1ccc(CNC(=O)c2ccc(S(=O)(=O)N3CCCC3)cc2)cc1OC	115	5	-13	6	1.1	-6
CCN(CC)c1ccc(NC(=O)c2cnn(CC)c2)cc1	38	12	78*[fluorescence artefact?]	-11	1.4	38
Clc1cccc(Cl)c1CSc1nnc(-c2sccc2-n2cccc2)o1	x	x	x	8	x	x
CCOC(=O)c1nn(-c2ccc(Cl)cc2)c2nc(-c3ccc(C)cc3)c(C#N)c(=O)n12	x	x	x	0	x	x
COc1cccc2cc(C(=O)NCc3ccccn3)c(=O)oc12	97	5	-29	2	2.1*	-35
O=C(Nc1ccc2c(c1)OCO2)C1CCN(C(=O)CSc2ncnc3ccccc23)CC1	60	8	46	-2	1.2	55*[fluorescence artefact?]
COc1cc2[nH]c(=S)n(N(C(C)=O)C(C)=O)c(=O)c2cc1OC	201*[fluorescence artefact?]	4	-78	-1	1	-67
COc1ccc2nc(SCC(=O)Nc3cc(C)on3)[nH]c2c1	110	6	1	-2	1.1	11
CC(=O)Nc1cccc(OCC(O)Cn2cnc3ccccc32)c1 (stereo not drawn)	107	10	4	1	1.1	3
Cn1c(C(=O)NCc2cccs2)cc2c(=O)n(C)c3ccccc3c21	513*[fluorescence artefact?]	1	7	-10	1	-1
COc1ccccc1OCc1nnc(SCC(=O)c2cc(Cl)ccc2OC)o1	322*[fluorescence artefact?]	0	-3	-2	1	1
Oc1ccccc1CNc1cnc2ccccc2c1	93	4	19	0	2.1*	-40
COc1cc2c3nnc(-c4ccc(F)cc4)c-3cn(Cc3ccccc3)c2cc1OC	424*[fluorescence artefact?]	14	39	3	x	33
Cn1nc(-c2ccc(C(=O)Nc3cccc(Cl)c3)cc2)c2ccccc2c1=O	261*	3	9	-27	1	15
